The source of these data is PubChem BioAssay.

Assay [1] deals with Albumin (Bos taurus) (UniProt P02769). Briefly: compounds binding labelled BSA control protein – biochemical, small-molecule microarray, Alexa647 label, 635/667 nm fluorescence, artefact control for SMM control protein annotation, profiling panel (AID 1118).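 Further: score merges 667 nm emission intensity and signal-to-noise per printed compound spot.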 The conditions noted are these: BSA-A647 binding, fluorescence 635 nm, higher = more signal.
Assay [2] can be described thus: probe aXIP binding to arrayed compounds – biochemical, NeuroSMM set, 635/667 nm fluorescence, primary screen (AID 1119).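 Further: probe is the protein aXip251-270 applied at 1 µg/mL to compound-printed slides; binding of probe to printed compounds measured as 667 nm fluorescence plus signal to noise.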 The conditions noted are these: small-molecule microarray, higher = more signal, called active from +8 up or from −8 down.
Assay [3] can be described thus: probe aNOTCH3 binding on compound microarray – biochemical, small-molecule microarray, 635/667 nm fluorescence, primary screen (AID 1120).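 Further: probe is a biotin-tagged antibody raised against NOTCH3 rather than NOTCH3 protein; score merges spot fluorescence near 667 nm with spot signal to noise.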 As to conditions: higher = more signal.
Assay [4] can be described thus: probe aNOTCH2 binding on compound microarray – biochemical, small-molecule microarray, 635/667 nm fluorescence, primary screen (AID 1121).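 Further: score merges feature fluorescence read at 667 nm with its signal to noise.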 As to conditions: higher = more signal.
The target of assay [5] is Carbonic anhydrase 2 (Homo sapiens) (UniProt P00918). Nature of the assay: compounds binding carbonic anhydrase 2 – biochemical, small-molecule microarray, Alexa647-labelled CAII, profiling panel (AID 1122). As to conditions: CAII-A647 binding fluorescence, higher = more signal.
A short description of assay [6]: COS7 lysate on small-molecule microarray, probe aHis, 635 nm (AID 1123).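 Further: z-score combines 667nm fluorescence intensity with signal-to-noise per printed compound spot.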 The conditions noted are these: COS7 cell lysate, fluorescence, higher = more signal.
The nature of assay [7]: probe aLAP1 signal on lysate-treated microarray – cell lysate, small-molecule microarray, COS7 lysate, primary screen (AID 1124).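 Further: lysate comes from COS7 cells expressing LAP1 and is applied at 0.3 µg/mL; score merges spot fluorescence near 667 nm with signal-to-noise over triplicate slides.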 As to conditions: probe aLAP1, fluorescence, higher = more signal.
Assay [8] deals with Sam68 (KHDRBS1). Briefly: compounds binding KHDRBS1 protein – biochemical, small-molecule microarray, 635 nm fluorescence, primary screen (AID 1125).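 Further: score merges 667 nm channel intensity with signal to noise over triplicate slides.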 The conditions noted are these: higher = more signal.
Assay [9] relates to Chordin-like protein 2 (CHRDL2). Nature of the assay: compounds binding chordin-like 2 – biochemical, small-molecule microarray, 635 nm fluorescence, primary screen (AID 1126).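 Further: printed compound slides probed with Chrdl2 protein at 4 µg/mL for 1 h at 4 C; score merges 667 nm emission intensity with signal to noise over three replicate slides.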 The conditions noted are these: fluorescence 635 nm, higher = more signal.
The target in assay [10] is Concanavalin-A (Canavalia ensiformis) (UniProt P02866). Briefly: compounds binding concanavalin A lectin – biochemical, small-molecule microarray, Alexa647 label, 635 nm, artefact control for SMM control protein annotation, primary screen (AID 1127).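 Further: z combines 667 nm emission intensity with signal-to-noise across three replicate slides.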 As to conditions: ConA-A647 binding fluorescence, higher = more signal.
The nature of assay [11]: compounds binding Alexa647 anti-His antibody – biochemical, small-molecule microarray, 635 nm fluorescence, artefact control for SMM control protein annotation, primary screen (AID 1128).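 Further: score merges feature fluorescence with signal-to-noise for each printed compound spot.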 As to conditions: higher = more signal.
For assay [12], the system named is Human papillomavirus type 1a E7 protein (residues 1-88). Nature of the assay: HPV1a E7 small-molecule binders, primary screen, biochemical, small-molecule microarray, residues 1-88, 635 nm (AID 1129). The conditions noted are these: small-molecule microarray binding, fluorescence 635 nm; higher = more signal.
Assay [13] has as its target Focal adhesion kinase 1 (Homo sapiens) (UniProt Q05397). Nature of the assay: PTK2 protein binding on printed compound slides – biochemical, small-molecule microarray, 635/667 nm fluorescence, BSA, DTT, primary screen (AID 1130).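 Further: composite of spot emission at 667 nm and signal to noise over triplicate slides.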 The conditions noted are these: 635 nm fluorescence, higher = more signal.
For assay [14], the system named is Fibrinogen (Alexa647-labelled). Nature of the assay: Alexa647-fibrinogen binding to printed small molecules – biochemical, small-molecule microarray, 635/667 nm fluorescence, artefact control for SMM control-protein annotation, profiling panel (AID 1131).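 Further: z-score merges 667 nm fluorescence with per-spot signal-to-noise over triplicate slides.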 The conditions noted are these: fibrinogen-A647 binding fluorescence, higher = more signal.
Assay [15] addresses Follistatin (Homo sapiens) (UniProt P19883). Nature of the assay: FST protein binding to printed compounds – biochemical, small-molecule microarray, 635/667 nm fluorescence, primary screen (AID 1132). The conditions noted are these: 635 nm fluorescence, higher = more signal.
Assay [16] addresses Fibroblast growth factor 2 (Homo sapiens) (UniProt P09038). Nature of the assay: basic fibroblast growth factor binding to printed compounds – biochemical, small-molecule microarray, 635/667 nm fluorescence, primary screen (AID 1133). The conditions noted are these: FGF2, fluorescence 635/667, higher = more signal.
Assay [17] is described as follows: JC-1 mitochondrial potential readout, lung cancer cells – cell-based, A549, JC-1 fluorescence, basal, 24 h, 100 nL, profiling panel (AID 1138).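 Further: A549 lung adenocarcinoma cells under basal conditions with no added stimulus; test concentration not given here.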 The conditions noted are these: higher = more signal.
For assay [18], the system named is Lefty1. Briefly: Lefty1 protein binding to printed compounds – biochemical, small-molecule microarray, 635/667 nm fluorescence, primary screen (AID 1139). As to conditions: fluorescence 635/667, higher = more signal.
In assay [19] the test system is wheat germ agglutinin (Triticum aestivum), Alexa647-labelled. Briefly: Alexa647-WGA lectin binding to printed small molecules – biochemical, small-molecule microarray, 635/667 nm fluorescence, artefact control for SMM control-protein annotation, profiling panel (AID 1140).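 Further: score merges 667 nm feature emission with signal to noise over triplicate slides.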 As to conditions: WGA-A647 binding, 635 nm fluorescence, higher = more signal.
The target of assay [20] is Luciferin 4-monooxygenase (Photinus pyralis) (UniProt P08659). Briefly: inhibition of purified Photinus pyralis luciferase – biochemical, luminescence, purified enzyme, 2006 set, primary screen (AID 1141).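 Further: cell-free assay with purified firefly luciferase at 100 ng per well in PBS; test concentration not given here.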 The conditions noted are these: purified firefly luciferase, SteadyGlo luminescence, 30 min; higher = more signal, called active from +8 up or from −8 down.

Active and inactive are the calls of the source.

Sequence of Follistatin (Homo sapiens) (P19883 whole entry, looked up): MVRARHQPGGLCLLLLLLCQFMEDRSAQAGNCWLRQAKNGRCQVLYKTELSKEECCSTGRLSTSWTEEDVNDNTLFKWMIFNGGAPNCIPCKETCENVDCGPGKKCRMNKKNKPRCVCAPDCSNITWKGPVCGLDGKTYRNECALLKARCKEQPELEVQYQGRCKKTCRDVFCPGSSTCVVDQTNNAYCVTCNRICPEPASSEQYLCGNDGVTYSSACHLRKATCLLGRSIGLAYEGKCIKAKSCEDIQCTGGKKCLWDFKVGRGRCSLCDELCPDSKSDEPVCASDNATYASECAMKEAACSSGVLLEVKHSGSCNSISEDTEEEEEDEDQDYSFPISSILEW
Sequence of Concanavalin-A (Canavalia ensiformis) (P02866 whole entry, looked up): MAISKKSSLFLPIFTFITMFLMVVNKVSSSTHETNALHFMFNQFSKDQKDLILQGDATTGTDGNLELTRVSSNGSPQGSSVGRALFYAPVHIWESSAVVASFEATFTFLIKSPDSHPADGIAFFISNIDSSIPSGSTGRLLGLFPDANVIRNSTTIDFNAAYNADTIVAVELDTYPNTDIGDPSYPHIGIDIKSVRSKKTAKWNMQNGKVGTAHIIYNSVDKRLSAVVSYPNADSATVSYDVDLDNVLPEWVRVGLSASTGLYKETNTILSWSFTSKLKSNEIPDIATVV
Sequence of Albumin (Bos taurus) (P02769 whole entry, looked up): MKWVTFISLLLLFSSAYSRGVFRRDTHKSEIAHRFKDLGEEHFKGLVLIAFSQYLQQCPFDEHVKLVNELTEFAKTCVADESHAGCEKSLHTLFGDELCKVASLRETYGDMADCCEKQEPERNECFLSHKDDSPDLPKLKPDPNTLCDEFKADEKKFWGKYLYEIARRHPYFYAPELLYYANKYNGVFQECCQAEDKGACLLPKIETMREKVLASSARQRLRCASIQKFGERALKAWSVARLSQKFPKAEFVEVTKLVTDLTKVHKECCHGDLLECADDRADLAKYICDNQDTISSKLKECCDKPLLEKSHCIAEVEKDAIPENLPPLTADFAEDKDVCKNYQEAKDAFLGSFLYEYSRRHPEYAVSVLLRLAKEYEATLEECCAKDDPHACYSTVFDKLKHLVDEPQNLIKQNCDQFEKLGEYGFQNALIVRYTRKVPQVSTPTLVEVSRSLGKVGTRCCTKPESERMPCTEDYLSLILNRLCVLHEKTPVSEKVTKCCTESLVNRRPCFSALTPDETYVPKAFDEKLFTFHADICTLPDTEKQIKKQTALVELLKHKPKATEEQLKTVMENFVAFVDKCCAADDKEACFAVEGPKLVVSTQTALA
Sequence of Fibroblast growth factor 2 (Homo sapiens) (P09038 whole entry, looked up): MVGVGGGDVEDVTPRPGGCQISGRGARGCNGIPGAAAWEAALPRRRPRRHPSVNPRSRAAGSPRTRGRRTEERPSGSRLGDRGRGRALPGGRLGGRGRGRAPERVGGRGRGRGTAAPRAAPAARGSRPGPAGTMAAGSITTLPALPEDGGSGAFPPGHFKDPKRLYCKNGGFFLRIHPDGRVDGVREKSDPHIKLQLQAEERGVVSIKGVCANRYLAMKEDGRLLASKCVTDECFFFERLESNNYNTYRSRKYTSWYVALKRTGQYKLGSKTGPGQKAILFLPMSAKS
Sequence of Luciferin 4-monooxygenase (Photinus pyralis) (P08659 whole entry, looked up): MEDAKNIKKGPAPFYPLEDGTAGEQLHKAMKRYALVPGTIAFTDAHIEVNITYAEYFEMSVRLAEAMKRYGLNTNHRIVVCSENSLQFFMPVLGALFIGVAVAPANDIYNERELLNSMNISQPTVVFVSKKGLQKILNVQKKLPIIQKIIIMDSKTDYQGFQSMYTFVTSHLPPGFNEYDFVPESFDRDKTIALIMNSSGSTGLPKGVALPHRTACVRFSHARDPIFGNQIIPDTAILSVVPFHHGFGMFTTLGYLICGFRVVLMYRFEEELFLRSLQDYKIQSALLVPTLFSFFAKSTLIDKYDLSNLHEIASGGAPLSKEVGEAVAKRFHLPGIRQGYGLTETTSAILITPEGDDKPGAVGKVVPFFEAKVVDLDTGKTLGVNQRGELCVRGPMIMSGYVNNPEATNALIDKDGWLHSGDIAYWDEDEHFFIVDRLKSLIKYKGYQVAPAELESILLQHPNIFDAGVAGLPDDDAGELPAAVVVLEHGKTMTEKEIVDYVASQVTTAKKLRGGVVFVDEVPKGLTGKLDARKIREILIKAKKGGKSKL
Sequence of Focal adhesion kinase 1 (Homo sapiens) (Q05397 whole entry, looked up): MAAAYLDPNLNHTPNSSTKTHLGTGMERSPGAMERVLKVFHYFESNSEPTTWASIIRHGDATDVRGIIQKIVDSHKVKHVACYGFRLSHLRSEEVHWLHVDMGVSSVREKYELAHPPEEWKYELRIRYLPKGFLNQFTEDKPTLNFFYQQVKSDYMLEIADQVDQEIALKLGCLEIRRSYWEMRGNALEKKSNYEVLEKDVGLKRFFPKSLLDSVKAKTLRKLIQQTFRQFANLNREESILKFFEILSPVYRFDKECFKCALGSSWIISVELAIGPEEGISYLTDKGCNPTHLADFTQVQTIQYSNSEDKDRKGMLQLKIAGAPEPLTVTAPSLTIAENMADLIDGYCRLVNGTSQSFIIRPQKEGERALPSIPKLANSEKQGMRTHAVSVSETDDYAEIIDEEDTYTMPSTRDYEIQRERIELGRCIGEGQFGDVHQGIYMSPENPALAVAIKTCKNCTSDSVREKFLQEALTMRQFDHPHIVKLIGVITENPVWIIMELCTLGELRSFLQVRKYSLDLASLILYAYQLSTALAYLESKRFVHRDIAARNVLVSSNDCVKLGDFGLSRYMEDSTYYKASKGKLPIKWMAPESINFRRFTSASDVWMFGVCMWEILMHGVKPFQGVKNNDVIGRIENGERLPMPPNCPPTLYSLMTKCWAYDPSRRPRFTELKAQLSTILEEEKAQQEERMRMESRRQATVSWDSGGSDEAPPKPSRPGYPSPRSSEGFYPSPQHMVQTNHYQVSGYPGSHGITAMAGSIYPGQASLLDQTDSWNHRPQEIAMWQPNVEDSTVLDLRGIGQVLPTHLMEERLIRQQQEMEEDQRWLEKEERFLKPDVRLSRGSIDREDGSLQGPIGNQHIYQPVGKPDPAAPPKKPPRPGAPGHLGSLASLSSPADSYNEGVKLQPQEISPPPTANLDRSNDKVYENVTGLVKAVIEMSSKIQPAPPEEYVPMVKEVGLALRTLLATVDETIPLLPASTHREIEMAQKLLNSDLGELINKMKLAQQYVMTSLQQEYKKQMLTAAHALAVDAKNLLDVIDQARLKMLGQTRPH

For the compound `COCCOC(=O)N1C(=O)[C@@]2(c3cc(C#CCC(C(=O)OC)C(=O)OC)ccc31)[C@H](c1ccccc1OCCO)N1[C@H](c3ccccc3)[C@H](c3ccccc3)OC(=O)[C@H]1[C@@H]2C(=O)Nc1nc2ccccc2s1`, the composite z-score in assay [1] was 0.757; in assay [3], 0.261; in assay [4] it was -0.0048; in [5] it was 0.324; in [6] it was 1.93; in assay [7] it was 1.47. Further, the composite z-score stood at 1.31 in [8]; 0.554 in assay [9]; 1.12 in [10]; 2.04 in assay [11]; 0.946 in assay [12]; 0.767 in [13]. For the same compound, the composite z-score in assay [14] is 0.945; in [15], 1.16; in assay [16], 1.58; in assay [18] it was 1.55; in assay [19] it was 0.577. The composite Z-score in [2] is 0.794 (inactive). The z-score was -1.64 in [17] and -2.57 (inactive) in [20].

Turning to `CN1C(=O)C2C=CC(C(O)C(c3ccccc3)c3ccccc3)N(Nc3ccccc3)C2C1=O` (stereo not given), the composite z-score in [1] is 0.959; in assay [3], 0.466; in assay [4], 0.0018; in assay [5], 0.453; in assay [6] it was 2.72; in assay [7], -0.167. In addition, the composite z-score in assay [8] worked out at 1.31; in [9], 0.106; in assay [10] it was 1.16; in [11], 0.889; in assay [12], 1.19; in [13], 0.668. In addition, the composite z-score in assay [14] was determined as 1.03; in [15], 1.36; in [16] it was 0.0635; in assay [18] it was 0.643; in [19], 0.889. Besides, the composite Z-score in assay [2] is 0.462 (inactive). Besides, the z-score was 0.0496 in assay [17] and -0.0128 (inactive) in [20].

In the case of `O=c1cccc(-c2cccc3ccccc23)o1`, the composite z-score in assay [1] was 0.702; in assay [3], -0.0377; in assay [4], 0.0135; in [5] it was 0.475; in assay [6], 0.458; in assay [7], 0.871. In addition, the composite z-score in assay [8] was 0.11; in [9], -0.671; in assay [10] it was -0.511; in assay [11], 0.874; in [12], 1.2; in [13] it was 1.35. Further, the composite z-score is 0.708 in [14]; 0.26 in [15]; -0.32 in assay [16]; -0.789 in [18]; 0.8 in assay [19]. For the same compound, in assay [2], the composite Z-score was 0.276 (inactive). The z-score in assay [17] was 0.316; in [20] it was 1.52 (inactive).

`O=C(NCc1ccccc1)[C@@H]1c2ccccc2C(=O)N(C2CCCCC2)[C@H]1c1ccc(CO)cc1`: the composite z-score is 0.654 in assay [1]; -0.112 in assay [3]; -0.286 in [4]; 0.795 in assay [5]; 0.642 in assay [6]; 1.78 in [7]. The composite z-score is 0.467 in assay [8]; -0.475 in assay [9]; 0.335 in assay [10]; 0.61 in assay [11]; 1.01 in assay [12]; 0.405 in [13]. For the same compound, the composite z-score is -0.0594 in assay [14]; 1.29 in [15]; 0.487 in [16]; 0.917 in assay [18]; 0.803 in [19]. Also, the composite Z-score in [2] was 0.142 (inactive). For the same compound, the results for the z-score in assay [17] and in assay [20] were 2.15 and -0.441 (inactive), respectively.

For `Cc1ccc(C(C)CC(O)C2C=CC3C(=O)NC(=O)C3N2Nc2ccccn2)o1` (stereo not given), the composite z-score is -0.5 in assay [1]; 0.237 in assay [3]; -0.106 in [4]; 0.887 in assay [5]; 0.305 in assay [6]; 0.149 in assay [7]. The composite z-score was 0.259 in assay [8]; 0.676 in assay [9]; -0.336 in assay [10]; 1.17 in assay [11]; -0.722 in assay [12]; -0.121 in assay [13]. In addition, the composite z-score in assay [14] is -0.633; in assay [15], 0.709; in assay [16], 0.243; in [18], 0.643; in assay [19] it was -0.0217. Further, the composite Z-score in assay [2] was 0.598 (inactive). In addition, the results for the z-score in assay [17] and in assay [20] were 0.839 and -2.19 (inactive), respectively.
